Compounds without any hit were thinned out: in the full panel of roughly 83,000, 20% have a hit.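 Negative percent growth values reflect cell death: -40 means 40% of the cells present at the start died, and -100 means all died.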 A number with no mark means an inactive call. Active and inactive are the calls of the source.

For the assay, the system named is NCI-H322M lung. Put plainly: NCI-60 one-dose screen, 48 h (100 = growth as untreated, 0 = no growth, -100 = all killed). Conditions: 10 µM unless noted. Here is the method: Growth inhibition of the NCI-H322M human Non-Small Cell Lung tumor cell line is measured as a screen for anti-cancer activity. Cells are grown in 96 well plates and exposed to the test compound for 48 hours. Compounds are tested at a single concentration, which is 10^-5 M for most compounds. The reported endpoint is percent growth (GI% or GIPRCNT), where numbers from 0 - 100% represent growth inhibition, and numbers from -100% - 0 represent cell death. For example, a value of 40 represents 60% growth inhibition. A value of 0 means no net growth occurred over the course of the experiment. A value of -40 indicates 40% of cells at the beginning of the experiment died by the end of the experiment. A value of -100 means all cells are dead at the end of the experiment.
NCI-60 Human Tumor Cell Lines Screen was performed using the standard one-dose NCI protocol, which is described in more detail at https://dtp.cancer.gov/discovery_development/nci-60/default.htm.
Compounds with GIPRCNT values below 10 were considered active. Activity score was based on GIPRCNT using the following formula: […]
Score is 0 for GIPRCNT values of 100 or above, 50 for GIPRCNT values of 0, and 100 for GIPRCNT values of -100.
`CC(=O)Oc1ccccc1C(=O)NCCC[Se]C#N`: the growth is 2.65% (active).

On to `CC1CCCC(C[N+](C)(C)C)C1=O` (stereo not given), for which the growth is 77.2%. Then `C=CCn1cc(C=C2C(=O)N(C)C(=O)N(C)C2=O)c2ccccc21`, with 87.8%; and `COC(=O)[C@@H](C)C[C@H](Cc1ccccc1)NC(=O)c1csc(CC[C@H](C(C)C)N(C)C(=O)[C@@H](NC(=O)[C@H]2CCCCN2C)C(C)C)n1`, with 44.4%; and `Cn1cc(C2=C(c3cn(C4CCN(Cc5ccccn5)CC4)c4ccccc34)C(=O)NC2=O)c2ccccc21`, with 37.2%. Then `COC(=O)[C@H](C[C@H](Cc1ccccc1)NC(=O)c1csc([C@@H](C[C@H](C(C)C)N(C)C(=O)[C@@H](NC(=O)[C@H]2CCCCN2C)C(C)C)OC(C)=O)n1)NC(=O)OCc1ccccc1`, with 44.7% [8.5 µM]; and `C[C@@]12CC=C3c4nc(Nc5cccc(O)c5)sc4CC[C@]3(C)[C@H]1CC[C@]1(C)C(=O)CC[C@@H]21`, with 72.8%. For `Cc1cc(N(CCCl)CCCl)ccc1C=Nc1ccccc1-c1ccccc1`, the growth was 101%. Next, `CC1(C)N=C(N)N=C(N)N1c1ccc(CCC(=O)Nc2ccc(S(=O)(=O)F)cc2)c(Cl)c1`: 57.9%. Next, `O=C(CC1(O)C(=O)N(Cc2ccccc2)c2ccc(Cl)cc21)c1ccc(C(=O)NCC2CCC3(CC2)OOC2(CCCCC2)OO3)cc1` (stereo not given): 64.2%; `CC[C@]12C=CCN3CC[C@@]4(c5ccc(OC)cc5N(C)[C@H]4[C@@](O)(C(=O)OC)[C@@H]1OC(=O)CCCC[P+](c1ccccc1)(c1ccccc1)c1ccccc1)[C@@H]32`: 47.1%. Then `C[C@]12CCc3nc(Nc4ccccc4F)sc3C1=CC[C@@H]1[C@@H]2CC[C@]2(C)C(=O)CC[C@@H]12`, with 86.5%. For the compound `COC(C(=O)[C@@H](O)[C@@H](C)O)[C@@H]1Cc2cc3cc(O[C@H]4C[C@@H](O[C@H]5C[C@@H](O)[C@H](O)C(C)O5)[C@H](O)C(C)O4)c(C)c(O)c3c(O)c2C(=O)[C@H]1O[C@H]1C[C@@H](O[C@H]2C[C@@H](O[C@H]3C[C@@H](O)[C@@H](O)C(C)O3)[C@@H](O)C(C)O2)[C@H](O)C(C)O1` (stereo not given in full), the growth is 14%.

With `COC(=O)C1CCC(NC(=O)c2csc([C@@H](C[C@H](C(C)C)N(C)C(=O)[C@@H](NC(=O)[C@H]3CCCCN3C)C(C)C)OC(C)=O)n2)CC1` (stereo not given in full), the growth was 47.8%. Turning to `O=C(Nc1ccc(O)cc1)C(Cl)(Cl)Cl`, the growth is 102%. Next, `CCOP(=O)(NC[C@H]1O[C@](O)(CO)[C@@H](O)[C@@H]1O)OCC`: 112%; `CN(C)C1C(=O)C(C(N)=O)=C(O)C2(O)C(=O)C3=C(O)c4c(O)cccc4C(C)(O)C3CC12.[Cl][Sb]([Cl])[Cl]` (stereo not given): 46.3%. In the case of `N#CCCNc1ccccc1`, the growth is 110%. Next, `O=C1C2CC=CCC2C(=O)N1SC(Cl)(Cl)Cl` (stereo not given): 125%. Next, `Clc1ccc(CSC(Cn2ccnc2)c2ccc(Cl)cc2Cl)cc1` (stereo not given): 63.3%; `COc1ccc(NC([Se])=NC23CC4CC(CC(C4)C2)C3)cc1`: 3.73% (active). `CC(=O)O[C@H]1C(=O)[C@@]2(C)[C@H]([C@H](OC(=O)c3ccccc3)[C@]3(O)C[C@H](OC(=O)[C@H](OC(=O)OCC4COC(C)(C)O4)[C@@H](NC(=O)c4ccccc4)c4ccccc4)C(C)=C1C3(C)C)[C@]1(OC(C)=O)CO[C@@H]1C[C@@H]2O` (stereo not given in full): the growth is 40.6%. As for `CC1=C(CCCOC(=O)CN)C2=C(C)C3(CC3)[C@@](C)(O)C(=O)C2=C1`, the growth was 97.1%. Next, `O=C1CN=C(c2ccc(Cl)cc2)c2sccc2N1`: 91.2%. Consider `CCCc1cc(O)c2c3c(c(=O)oc2c1)CN(C)CC3`, for which the growth was 42.9%. Then `CC1=C(CCCNS(C)(=O)=O)C2=C(C)C3(CC3)[C@@](C)(O)C(=O)C2=C1`, with -3.8% (active); and `COc1ccc(C(=O)c2sc3nc4c(cc3c2N)N2CCC4CC2)cc1OC`, with 107%. Turning to `CC(=O)c1ccc(C(=O)NCC2CCC3(CC2)OOC2(CCCCC2)OO3)cc1`, the growth is 89.8%. As to `CCOC(=O)[C@@H](C)C[C@H](Cc1ccccc1)NC(=O)c1csc([C@@H](C[C@H](C(C)C)N(C)C(=O)[C@H](CC)NC(=O)[C@H]2CCCCN2C)OC(C)=O)n1`, the growth is 43.1%. Next, `COc1ccc([As]=[As]c2ccc(OC)c(NCS(=O)(=O)O)c2)cc1NCS(=O)(=O)O` (stereo not given): 95.6%; `Cc1ccc(C(=O)NCCCOc2ccc(N)cc2Cl)cc1S(=O)(=O)F`: 87.2%; `CCC1CC(O)c2c(O)c3c(c(O)c2C1O)C(=O)c1cccc(O)c1C3=O` (stereo not given) (tested in a mixture with another compound): -16.4% (active). Then `O=C1C2C(C(=O)[N]1[Hg][c]1cccs1)C1(Cl)C(Cl)=C(Cl)C2(Cl)C1(Cl)Cl` (stereo not given), with 78.3%; and `C[C@]12CC[C@H]3[C@@H](CC[C@]4(O)C[C@@H](O[C@@H]5O[C@H](CO)[C@@H](O[C@@H]6OC[C@@H](O)[C@H](O)[C@H]6O)[C@H](O)[C@H]5O)CC[C@]34C=O)[C@@]1(O)CC[C@@H]2C1=CC(=O)OC1`, with -13.2% (active); and `CNC12C3C4C1C1C2C3C41C(=O)N[C@H](C(=O)N(C)[C@H](C[C@@H](OC(C)=O)c1nc(C(=O)N[C@@H](Cc2ccccc2)C[C@H](C)C(=O)OC)cs1)C(C)C)C1CC1` (stereo not given in full), with 48.5%. Next, `COC(=O)[C@@H](C)C[C@H](Cc1ccccc1)NC(=O)c1csc([C@@H](C[C@H](C(C)C)N(C)C(=O)[C@@H](NC(=O)[C@H]2CCCCN2C)C(C)C)OC(C)=O)n1`: 46.8%; `COc1ccc2nc(NC(=O)COc3cc(/C=C\c4cc(OC)c(OC)c(OC)c4)ccc3OC)sc2c1`: 25.3%; `C#C[C@]1(OC(=O)CCCCCC)CC[C@H]2[C@@H]3CCC4=CC(=O)CC[C@@H]4[C@H]3CC[C@@]21C`: 49.5%. For `CCn1cnc2c(Nc3cccc(Cl)c3)nc(N[C@@H]3CCCC[C@@H]3N)nc21`, the growth was 15.4%.

Regarding `O=C1CNC(c2ccccc2)c2cc(Cl)ccc2N1` (stereo not given), the growth was 95.5%.

The values above are taken from PubChem BioAssay (NCI).
